Assay [1] is described as follows: qHTS assay to identify small molecule antagonists of the vitamin D receptor (VDR) signaling pathway - cell viability counter screen (AID 743225). Also: % is scaled to controls: 0 for no effect and ±100 for the full control effect; nearly all actives have a fitted effect of over 50% in size. In short, it runs like this: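 Parallel cytotoxicity test: VDR-UAS-bla HEK 293T, 3 nM (final) 1-alpha,25-dihydroxyvitamin D3 with test compound, 16 h, 37C. Endpoint is CellTiter-Glo luminescence in the same wells.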
(In qHTS, concentration-response curves come from the screen itself.)

Assay [2] in a line: qHTS assay to identify small molecule agonists of the NFkB signaling pathway - cell viability counter screen (AID 1159515; calls by dose curve; also: series mostly up to about 61 µM; % is scaled to controls: 0 for no effect and ±100 for the full control effect; nearly all actives have a fitted effect of over 55% in size). In short, it runs like this:
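Viability in NFkB-bla ME-180 cells was measured by CellTiter-Glo luminescence, 30 min room temperature, in wells already treated 5 hr with compounds and read for reporter FRET.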

Assay [3] can be described thus: qHTS assay to identify small molecule agonists of the endoplasmic reticulum stress response signaling pathway (AID 1159516; active = well fitted activation curve with a large enough effect in the signal ratio in the repeat runs, not every such curve was filed as active; the % refers to the signal ratio; also: potency is read from the fitted curve at half-maximal effect; as to activation: % is scaled to controls: 0 for no effect and ±100 for the full control effect). In outline:
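ER stress element reporter (bla) in HeLa. 1,500 cells/well, overnight attachment; 5 hr compound; 2 hr RT substrate; dual-emission fluorescence.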

Assay [4] is described as follows: qHTS assay to identify small molecule agonists of the endoplasmic reticulum stress response signaling pathway - cell viability counter screen (AID 1159517; calls by dose curve;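 also: HeLa cells carrying an ER stress response element beta-lactamase reporter; series mostly up to about 61 µM; % is scaled to controls: 0 for no effect and ±100 for the full control effect; nearly all actives have a fitted effect of over 50% in size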). In outline:
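CellTiter-Glo was added to wells already read for beta-lactamase FRET, and luminescence was recorded 30 min later. Cells: ESRE-bla HeLa, 1,500 per well, compound exposure 5 hr at 37 C.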

A short description of assay [5]: qHTS assay to identify small molecule antagonists of the retinoid-related orphan receptor gamma (ROR-gamma) signaling pathway - cell viability counter screen (AID 1159520). Also: % is scaled to controls: 0 for no effect and ±100 for the full control effect; nearly all actives have a fitted effect of over 50% in size. In outline:
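Tet-on ROR gamma CHO cells (1,000/well) were plated 4 hr, given compounds in DMSO for 2 hr at 37 C, then induced with 1 uM final doxycycline for 16 hr. Viability was read as ATP by CellTiter-Glo luminescence after 30 min.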

Assay [6] deals with Nuclear receptor ROR-gamma (Homo sapiens) (UniProt P51449). The assay can be described thus: qHTS assay to identify small molecule antagonists of the retinoid-related orphan receptor gamma (ROR-gamma) signaling pathway (AID 1159521;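 also: CHO cells with doxycycline inducible ROR-gamma driving an RORE luciferase reporter; top concentration of the series differs between compounds; % is scaled to controls: 0 for no effect and ±100 for the full control effect; nearly all actives have a fitted effect of over 50% in size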). In outline:
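Decreased RORE-driven luciferase luminescence indicates antagonism. Tet-on RORγ CHO cells received compound, then 1 uM final doxycycline 2 h later; signal read after 16 h incubation.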

Assay [7] can be described thus: qHTS assay to identify small molecule agonists of the AP-1 signaling pathway - cell viability counter screen (AID 1159525; calls by dose curve; also: nearly all actives have a fitted effect of over 55% in size). In outline: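 ME-180 AP-1-bla, 2500 cells/well, Opti-MEM + 0.5% dialyzed FBS; overnight 37 °C; cpd 15-pt titration, 5 h 37 °C; CellTiter-Glo 30 min RT; luminescence read; normalised to TOAB and DMSO controls.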
A short description of assay [8]: qHTS assay to identify small molecule agonists of the AP-1 signaling pathway (AID 1159526; calls by dose curve; also: % is scaled to controls: 0 for no effect and ±100 for the full control effect).
Assay [9] has as its target Retinoic acid receptor RXR-alpha (Homo sapiens) (UniProt P19793). The assay is described as follows: qHTS assay to identify small molecule agonists of the RXR signaling pathway (AID 1159527; calls by dose curve; also: % is scaled to controls: 0 for no effect and ±100 for the full control effect; nearly all actives have a fitted effect of over 35% in size). In short, it runs like this:
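16 hr incubation of compound-treated RXR-alpha-UAS-bla HEK 293T cells (2% charcoal-stripped FBS, 37 C) preceded a 2 hr room-temperature LiveBLAzer FRET substrate step and blue/green fluorescence measurement.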

Assay [10] is described as follows: qHTS assay to identify small molecule agonists of the RXR signaling pathway - cell viability counter screen (AID 1159529). In short, it runs like this: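 In this parallel viability measure, GeneBLAzer RXR-alpha HEK 293T cells (2% charcoal-stripped FBS) were given a 5 hr preincubation, treated with compounds 16 hr at 37 C, and read by CellTiter-Glo luminescence.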

A short description of assay [11]: qHTS assay to identify small molecule antagonists of the retinoid acid receptor (RAR) signaling pathway - cell viability counter screen (AID 1159551). Also: % is scaled to controls: 0 for no effect and ±100 for the full control effect; nearly all actives have a fitted effect of over 35% in size. In outline:
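Following overnight attachment, C3RL4 reporter cells received DMSO-dissolved compounds and then retinol (1 uM final). Six hours later at 37 C, ATP content was measured by CellTiter-Glo luminescence.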

The nature of assay [12]: qHTS assay to identify small molecule antagonists of the retinoic acid receptor (RAR) signaling pathway (AID 1159552). In outline: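 C3RL4 RARE-luc cells, overnight plating; retinol 1 uM final added right after compound; 6 hr 37 C; luciferase read at 30 min RT.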
Assay [13] in a line: qHTS assay to identify small molecule agonists of the retinoic acid receptor (RAR) signaling pathway (AID 1159553). Also: % is scaled to controls: 0 for no effect and ±100 for the full control effect. In short, it runs like this:
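Cell line C3RL4, RARE luciferase reporter. Treatment: compounds in DMSO, 6 hr, 37 C, 5% CO2, after overnight plating. Detection: luminescence, 30 min RT after reagent.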

Assay [14] is described as follows: qHTS assay to identify small molecule antagonists of the estrogen related receptor (ERR) signaling pathway from Tox21 library - cell viability counter screen (AID 1224834). Also: % is scaled to controls: 0 for no effect and ±100 for the full control effect; nearly all actives have a fitted effect of over 30% in size. In outline:
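Viability readout (CellTiter-Fluor fluorescence, 30 min at 37 C) multiplexed with the ERR assay; cells treated 17.5 h at 37 C with compounds delivered in DMSO.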

Assay [15] deals with Luciferin 4-monooxygenase (Photinus pyralis) (UniProt P08659). The assay is described as follows: qHTS assay to identify small molecule inhibitors of firefly luciferase (AID 1224835). Also: series mostly up to about 120 µM; % is scaled to controls: 0 for no effect and ±100 for the full control effect; nearly all actives have a fitted effect of over 25% in size. In outline: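 Quantitative HTS format; KM concentrations of both substrates. Purified P. pyralis FLuc activity quantified from luminescence images.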
A short description of assay [16]: qHTS assay to identify small molecule agonists of the constitutive androstane receptor (CAR) signaling pathway - cell viability counter screen (AID 1224836). Also: series mostly up to about 92 µM; % is scaled to controls: 0 for no effect and ±100 for the full control effect; nearly all actives have a fitted effect of over 45% in size. In outline:
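Using CellTiter-Fluor, viability of HepG2 cells harbouring hCAR and CYP2B6-2.2kb was measured following 23 h incubation with a 15-concentration compound series plus PK11195 (0.75 uM final).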

A short description of assay [17]: qHTS assay to identify small molecule antagonists of the constitutive androstane receptor (CAR) signaling pathway - cell viability counter screen (AID 1224837). Also: series mostly up to about 92 µM; % is scaled to controls: 0 for no effect and ±100 for the full control effect; nearly all actives have a fitted effect of over 45% in size. In outline:
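Fluorescence from CellTiter-Fluor served as the viability signal. Human hepatoma HepG2 cells stably bearing hCAR and CYP2B6-2.2kb received compound plus CITCO (50 nM final) for 23 hr.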

The target in assay [18] is Nuclear receptor subfamily 1 group I member 3 (Homo sapiens) (UniProt Q14994). The assay is described as follows: qHTS assay to identify small molecule antagonists of the constitutive androstane receptor (CAR) signaling pathway (AID 1224838).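 Also: HepG2 cells stably expressing hCAR with CYP2B6 luciferase reporter stimulated by CITCO; % is scaled to controls: 0 for no effect and ±100 for the full control effect; nearly all actives have a fitted effect of over 40% in size.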 In short, it runs like this:
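Quantitative HTS in double-stable HepG2-CYP2B6-hCAR cells. After 4 h plating, cells get compound (15 concentrations) and CITCO at 50 nM final, incubate 24 h at 37 C, then ONE-Glo luminescence is read.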

Assay [19] has the same target. The assay can be described thus: qHTS assay to identify small molecule agonists of the constitutive androstane receptor (CAR) signaling pathway (AID 1224839).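 Also: HepG2 cells stably carrying human CAR and a CYP2B6 luciferase reporter; series mostly up to about 92 µM; % is scaled to controls: 0 for no effect and ±100 for the full control effect; nearly all actives have a fitted effect of over 15% in size.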 In short, it runs like this: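 Double-stable HepG2 cells (hCAR, CYP2B6-2.2kb) seeded 4 h before compound addition. Exposure 24 h with 0.75 uM PK11195 final. Luciferase detected by ONE-Glo.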
Assay [20] in a line: qHTS assay to identify small molecule antagonists of the estrogen related receptor signaling pathway with the pleiotropic PPARgamma coactivator (PGC) from Tox21 10K library - cell viability counter screen (AID 1224840; active = well fitted cell-killing curve with a large enough effect in the repeat runs, not every such curve was filed as active; also: % is scaled to controls: 0 for no effect and ±100 for the full control effect; nearly all actives have a fitted effect of over 40% in size). In short, it runs like this: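 Compounds in DMSO, alongside positive and negative controls, were pinned onto PGC/ERR cells (2,000 per well). Exposure lasted 17.5 hours at 37 C, followed by a 30-minute CellTiter-Fluor incubation and fluorescence reading.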

Results filed as inconclusive are left out. Values without a mark were called inactive. The source made the active and inactive calls. Unless noted, calls follow the shape of the dose curve; as a rule, active = well fitted curve in the direction sought with a large enough effect in the repeat runs; inconclusive = weak or mixed curves; inactive = no such curve, though single readings can be large; an effect the other way counts as inactive or inconclusive.

Chain of Nuclear receptor subfamily 1 group I member 3 (Homo sapiens) (Q14994 whole entry, looked up): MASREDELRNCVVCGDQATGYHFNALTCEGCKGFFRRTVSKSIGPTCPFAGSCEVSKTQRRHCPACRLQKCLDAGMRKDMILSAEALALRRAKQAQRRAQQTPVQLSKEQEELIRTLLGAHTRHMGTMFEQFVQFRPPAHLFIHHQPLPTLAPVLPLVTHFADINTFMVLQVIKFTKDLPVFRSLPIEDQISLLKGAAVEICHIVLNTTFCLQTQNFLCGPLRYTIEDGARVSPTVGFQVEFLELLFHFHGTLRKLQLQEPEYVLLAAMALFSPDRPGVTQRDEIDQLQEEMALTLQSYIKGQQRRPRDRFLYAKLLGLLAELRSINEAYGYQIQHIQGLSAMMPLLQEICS
Chain of Luciferin 4-monooxygenase (Photinus pyralis) (P08659 whole entry, looked up): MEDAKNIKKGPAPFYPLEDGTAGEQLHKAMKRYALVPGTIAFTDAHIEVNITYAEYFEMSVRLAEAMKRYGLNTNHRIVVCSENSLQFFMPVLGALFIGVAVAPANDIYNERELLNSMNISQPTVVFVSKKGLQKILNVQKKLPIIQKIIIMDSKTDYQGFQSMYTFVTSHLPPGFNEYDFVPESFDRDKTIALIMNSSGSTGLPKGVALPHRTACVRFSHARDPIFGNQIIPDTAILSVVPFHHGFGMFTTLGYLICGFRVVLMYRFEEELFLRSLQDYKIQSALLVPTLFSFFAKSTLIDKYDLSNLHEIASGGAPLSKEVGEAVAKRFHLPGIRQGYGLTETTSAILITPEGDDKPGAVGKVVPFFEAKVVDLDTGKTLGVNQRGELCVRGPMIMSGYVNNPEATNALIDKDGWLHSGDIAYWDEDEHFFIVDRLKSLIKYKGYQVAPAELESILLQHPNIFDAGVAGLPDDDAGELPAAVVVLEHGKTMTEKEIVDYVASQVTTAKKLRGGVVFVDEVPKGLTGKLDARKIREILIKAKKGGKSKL
Chain of Retinoic acid receptor RXR-alpha (Homo sapiens) (P19793 whole entry, looked up): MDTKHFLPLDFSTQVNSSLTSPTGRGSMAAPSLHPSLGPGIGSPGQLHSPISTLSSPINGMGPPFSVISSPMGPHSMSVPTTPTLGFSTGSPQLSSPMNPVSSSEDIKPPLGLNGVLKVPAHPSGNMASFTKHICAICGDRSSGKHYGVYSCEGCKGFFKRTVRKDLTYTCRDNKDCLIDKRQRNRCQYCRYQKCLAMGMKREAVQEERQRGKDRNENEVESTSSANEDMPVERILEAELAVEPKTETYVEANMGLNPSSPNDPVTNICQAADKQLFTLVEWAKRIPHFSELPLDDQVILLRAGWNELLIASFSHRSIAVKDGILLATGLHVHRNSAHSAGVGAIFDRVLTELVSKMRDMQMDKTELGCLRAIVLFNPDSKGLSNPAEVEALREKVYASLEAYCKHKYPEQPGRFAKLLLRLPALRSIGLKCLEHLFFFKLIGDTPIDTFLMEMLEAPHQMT

Consider `CN1C(CCl)Nc2cc(Cl)c(S(N)(=O)=O)cc2S1(=O)=O` (centres undefined), for which the compound was classed as inactive in assay [1], in assay [2], in assay [4], in assay [5], in assay [6] and in assay [7]. Also, the compound was classed as inactive in assay [11], in [12], in [14], in [16], in [17] and in assay [18]. Moreover, the result in assay [20] was inactive. For the same compound, the Potency result in assay [3], in assay [8], in assay [9], in assay [10], in assay [13] and in assay [15] was “inactive” throughout. For the same compound, in [19], the Potency entry was “inactive”.

`c1cc2ccc3ccc4ccc5cccc6c(c1)c2c3c4c56`: the viability change, negative = cytotoxic in assay [1] was -0.521% [at 3.11 µM]; in assay [7], -12.5% [at 2.72 µM]; in [14], 2.9% [at 3.27 µM]; in assay [16], 2.84% [at 3.27 µM]; in assay [20], -0.219% [at 3.27 µM]. The activity, negative = cytotoxic in assay [2] is -1.06% [at 3.12 µM]. In addition, the Potency in [3] is 1740 nM (active). Besides, the activity change, negative = cytotoxicity is 6.55% [at 3.11 µM] in assay [4], 0.199% [at 2.72 µM] in [10], 4.71% [at 3.27 µM] in [11] and 2.07% [at 3.26 µM] in assay [17]. The activity, negative = cytotoxicity in assay [5] is 0.12% [at 3.27 µM]. Also, the activity change, negative = inhibition in [6] is 7.63% [at 3.27 µM]; in assay [15] it was 1.19% [at 4.07 µM]. Also, the activation in assay [8] was -1.11% [at 2.72 µM]; in assay [9], 5.24% [at 2.71 µM]; in assay [13] it was -0.114% [at 3.75 µM]; in assay [19], 5.04% [at 3.27 µM]. Moreover, the activity, negative = inhibition in assay [12] is -1.28% [at 3.27 µM]; in assay [18], 27.3% [at 3.26 µM].

As to `CCCCS`, the result in assay [1], in assay [2], in assay [4], in assay [5], in assay [6] and in [7] was inactive. Besides, the call in assay [11], in assay [12], in assay [14], in assay [16], in assay [17] and in [18] was inactive. Further, the result in [20] was inactive. Besides, the Potency entry in assay [3], in [8], in assay [9], in assay [10], in assay [13] and in [15] was “inactive” throughout. For the same compound, the Potency entry in assay [19] was “inactive”.

As for `C[C@@H](CN1CC(=O)NC(=O)C1)N1CC(=O)NC(=O)C1`, the compound was classed as inactive in assay [1], in [2], in assay [4], in [5], in [6] and in [7]. The compound was called inactive in assay [11], in assay [12], in assay [14], in [16], in assay [17] and in assay [18]. The compound was classed as inactive in assay [20]. Also, the Potency entry in assay [3], in assay [8], in assay [9], in [10], in assay [13] and in assay [15] was “inactive” in each case. Moreover, the Potency entry in assay [19] was “inactive”.

Turning to `OCCC(F)(F)C(F)(F)C(F)(F)C(F)(F)C(F)(F)C(F)(F)F`, the result in assay [1], in assay [2], in assay [4], in assay [5], in assay [6] and in assay [7] was inactive. The result in [11], in assay [12], in assay [14], in assay [16], in assay [17] and in [18] was inactive. In addition, in [20], the outcome was inactive. In addition, the Potency entry in assay [3], in [8], in assay [9], in assay [10], in [13] and in [15] was “inactive” in each case. Moreover, in [19], the Potency entry is “inactive”.

Turning to `NNC(=O)OCc1ccccc1`, the call in [1], in assay [2], in assay [4], in [5], in assay [6] and in assay [7] was inactive. The call in assay [11], in [12], in [14], in [16], in assay [17] and in assay [18] was inactive. Further, the compound was called inactive in [20]. In addition, the Potency entry in [3], in assay [8], in assay [9], in assay [10], in assay [13] and in [15] was “inactive” in each case.

In the case of `N[C@H]1C(O)O[C@H](CO)[C@@H](O)[C@@H]1O` (some centres undefined), the compound was classed as inactive in assay [1], in [2], in assay [4], in assay [5], in [6] and in assay [7]. Further, the result in assay [11], in assay [12], in assay [14], in [16], in [17] and in assay [18] was inactive. In addition, in assay [20], the compound was classed as inactive. Moreover, the Potency entry in assay [3], in [8], in assay [9], in [10], in [13] and in assay [15] was “inactive” in each case. Besides, the Potency result in assay [19] was “inactive”.
